Experimental data taken from PubChem BioAssay (NCI).
About 83,000 compounds went through this panel and 20% of them were active in at least one assay; those are over-represented in the sample as a whole.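 Each cell line was grown in a 96-well plate and treated with one concentration of compound for 48 hours. Values below 10 were considered active.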

How the values were obtained:
Experiment in all cases: NCI-60 one-dose screen, 48 h (100 = growth as untreated, 0 = no growth, -100 = all killed)
Conditions in all cases: 10 µM unless noted
NCI-H23 lung = test system: NCI-H23 lung
NCI-H226 lung = test system: NCI-H226 lung
NCI-H322M lung = test system: NCI-H322M lung
HOP-62 NSCLC = test system: HOP-62 NSCLC
NCI-H460 lung = test system: NCI-H460 lung
HOP-92 NSCLC = test system: HOP-92 NSCLC
NCI-H522 lung = test system: NCI-H522 lung
A549/ATCC NSCLC = test system: A549/ATCC NSCLC
786-0 renal = test system: 786-0 renal
COLO 205 colon = test system: COLO 205 colon
DU-145 prostate = test system: DU-145 prostate
K-562 leukemia = test system: K-562 leukemia
MALME-3M melanoma = test system: MALME-3M melanoma
MDA-MB-231 breast = test system: MDA-MB-231 breast
RXF 393 renal = test system: RXF 393 renal
SF-268 CNS = test system: SF-268 CNS
SF-295 CNS = test system: SF-295 CNS
SF-539 CNS = test system: SF-539 CNS
UACC-257 melanoma = test system: UACC-257 melanoma
M14 melanoma = test system: M14 melanoma

Measured: growth

CC1(C)C2CCC1(C)C1(C2)OCCS1 (stereo not drawn)
inactive: NCI-H23 lung 95.6% | NCI-H226 lung 92.7% | NCI-H322M lung 99.6% | HOP-62 NSCLC 101% | NCI-H460 lung 106% | HOP-92 NSCLC 102% | NCI-H522 lung 102% | A549/ATCC NSCLC 99% | 786-0 renal 97.4% | COLO 205 colon 118% | DU-145 prostate 103% | K-562 leukemia 96.5% | MALME-3M melanoma 94.6% | MDA-MB-231 breast 100% | RXF 393 renal 96% | SF-268 CNS 93.8% | SF-295 CNS 92.2% | SF-539 CNS 94.1% | UACC-257 melanoma 102% | M14 melanoma 113%

O=C(Nc1c(Cl)cc(Cl)cc1Cl)ON=C1CCCCC1
inactive: NCI-H23 lung 104% | NCI-H226 lung 99.4% | NCI-H322M lung 106% | HOP-62 NSCLC 100% | NCI-H460 lung 111% | HOP-92 NSCLC 132% | NCI-H522 lung 95.2% | A549/ATCC NSCLC 99.2% | 786-0 renal 99.8% | COLO 205 colon 126% | DU-145 prostate 94.9% | K-562 leukemia 105% | MALME-3M melanoma 101% | MDA-MB-231 breast 101% | RXF 393 renal 116% | SF-268 CNS 91.7% | SF-295 CNS 102% | SF-539 CNS 97.4% | UACC-257 melanoma 102% | M14 melanoma 111%

OCCc1ccc(Cl)cc1
inactive: NCI-H23 lung 104% | NCI-H226 lung 99.9% | NCI-H322M lung 101% | HOP-62 NSCLC 95.9% | NCI-H460 lung 109% | HOP-92 NSCLC 105% | NCI-H522 lung 89.8% | A549/ATCC NSCLC 88.8% | 786-0 renal 95.6% | COLO 205 colon 109% | DU-145 prostate 109% | K-562 leukemia 99.9% | MALME-3M melanoma 99.5% | MDA-MB-231 breast 96.9% | RXF 393 renal 112% | SF-268 CNS 99.9% | SF-295 CNS 94.9% | SF-539 CNS 93.9% | UACC-257 melanoma 86.6% | M14 melanoma 99.2%

CCCC(=O)c1cccs1
inactive: NCI-H23 lung 95.3% | NCI-H226 lung 93.2% | NCI-H322M lung 112% | HOP-62 NSCLC 99.9% | NCI-H460 lung 105% | HOP-92 NSCLC 84.7% | NCI-H522 lung 107% | A549/ATCC NSCLC 99.3% | 786-0 renal 92.1% | COLO 205 colon 111% | DU-145 prostate 109% | K-562 leukemia 112% | MALME-3M melanoma 107% | MDA-MB-231 breast 104% | RXF 393 renal 102% | SF-268 CNS 105% | SF-295 CNS 95.7% | SF-539 CNS 93.7% | UACC-257 melanoma 92.5% | M14 melanoma 105%

COc1cc(-c2ccc(NC(=O)CC(C)=O)c(OC)c2)ccc1NC(=O)CC(C)=O
inactive: NCI-H23 lung 96% | NCI-H226 lung 91.4% | NCI-H322M lung 102% | HOP-62 NSCLC 98% | NCI-H460 lung 109% | HOP-92 NSCLC 98.2% | NCI-H522 lung 95.5% | A549/ATCC NSCLC 88.5% | 786-0 renal 105% | COLO 205 colon 115% | DU-145 prostate 111% | K-562 leukemia 98% | MALME-3M melanoma 97.3% | MDA-MB-231 breast 101% | RXF 393 renal 113% | SF-268 CNS 107% | SF-295 CNS 101% | SF-539 CNS 97.6% | UACC-257 melanoma 89.3% | M14 melanoma 104%

Cn1c(=O)c2[nH]c(CC(=O)O)nc2n(C)c1=O
inactive: NCI-H23 lung 100% | NCI-H226 lung 90.9% | NCI-H322M lung 99.6% | HOP-62 NSCLC 97.2% | NCI-H460 lung 110% | HOP-92 NSCLC 113% | NCI-H522 lung 86.4% | A549/ATCC NSCLC 91.4% | 786-0 renal 106% | COLO 205 colon 109% | DU-145 prostate 108% | K-562 leukemia 105% | MALME-3M melanoma 99.4% | MDA-MB-231 breast 100% | RXF 393 renal 104% | SF-268 CNS 101% | SF-295 CNS 101% | UACC-257 melanoma 96.9% | M14 melanoma 104%

COC(=O)c1ccccc1C(=O)c1c(C)cc(C)cc1C
inactive: NCI-H23 lung 94.7% | NCI-H226 lung 89.5% | NCI-H322M lung 101% | HOP-62 NSCLC 95.1% | NCI-H460 lung 105% | HOP-92 NSCLC 107% | NCI-H522 lung 87.5% | A549/ATCC NSCLC 84.4% | 786-0 renal 104% | COLO 205 colon 104% | DU-145 prostate 104% | K-562 leukemia 96.7% | MALME-3M melanoma 99.1% | MDA-MB-231 breast 97.4% | RXF 393 renal 111% | SF-268 CNS 102% | SF-295 CNS 102% | UACC-257 melanoma 99.6% | M14 melanoma 108%

O=C(O)CSCC(=O)Nc1cc(C(F)(F)F)ccc1Cl
inactive: NCI-H23 lung 111% | NCI-H226 lung 109% | NCI-H322M lung 103% | HOP-62 NSCLC 105% | NCI-H460 lung 134% | HOP-92 NSCLC 104% | NCI-H522 lung 99.9% | A549/ATCC NSCLC 106% | 786-0 renal 107% | COLO 205 colon 121% | DU-145 prostate 128% | K-562 leukemia 102% | MALME-3M melanoma 105% | MDA-MB-231 breast 112% | RXF 393 renal 128% | SF-268 CNS 94.5% | SF-295 CNS 103% | SF-539 CNS 101% | UACC-257 melanoma 103% | M14 melanoma 103%
